# Assay results published in PubChem BioAssay AID1566 (Sanford-Burnham Center for Chemical Genomics, 2009).
# Hit rate of the full screen: of about 290,000 compounds, about 1,800 (0.62%) were called active. No stated cut-off is given here; in the data, active means inhibition above about 50%; inactive means the rest. What follows is part of a selection rich in actives, with near analogues and random picks from the rest.
# Assay: NOD2 signaling inhibitors, cell-based, luminescence, uHTS, HEK293 (AID 1566)
# Details: HEK293 NOD2/NF-kB luciferase reporter, at 4 µM, stronger effect = higher value
row,Structure (SMILES),inhibition
1,CCCc1nnc(NC(=O)CCC(=O)N2CCN(Cc3ccc(Cl)cc3)CC2)s1,53.2% (active)
2,O=C(O)c1ccccc1C(=O)Nc1ccc(Oc2ccccc2)cc1,7.7% (inactive)
3,O=C(CSc1nc(-c2ccco2)cc(C(F)(F)F)n1)N1CCSCC1,13.4% (inactive)
4,O=C(OC1CCCCC1)c1ccc(NC(=O)c2ccco2)cc1,-39.4% (inactive)
5,Cc1ccn2cc(C(=O)N3CCCC(Nc4ccc(F)cc4)C3)nc2c1 (stereo not given),-9.3% (inactive)
6,Nc1ccc2c(c1)OC1(CCCCC1)O2,13.4% (inactive)
7,CC(=O)c1c(C)oc2ccc(OCc3ccccc3)cc12,-10.9% (inactive)
8,O=C(N/N=C/c1cc([N+](=O)[O-])ccc1O)c1ccc(COc2ccc3c(c2)CCC3)o1,50.4% (active)
9,Cc1no[n+]([O-])c1COc1ccc(/C=N/n2nnnc2N)cc1,-31% (inactive)
10,Cc1c(CC(=O)N[C@@H](CCCNC(N)=O)C(=O)O)c(=O)oc2cc3oc4c(c3cc12)CCCC4,14.7% (inactive)
11,Cc1cc(CNC(=O)c2cccc([N+](=O)[O-])c2C)c2ccccc2n1,31.5% (inactive)
12,CC1CCN(S(=O)(=O)c2ccc(S(=O)(=O)N3CCCC3)cc2)CC1,-1.3% (inactive)
13,Nc1ccc(-c2nc3c(Cl)c(N)ccc3[nH]2)cc1,-6.6% (inactive)
14,COC(=O)c1ccc(NC(=O)c2ccccc2NS(C)(=O)=O)cc1,6.5% (inactive)
15,Nc1ncc(-c2ccccc2)c(-c2ccc(OCc3ccccc3)cc2O)n1,13.4% (inactive)
16,Cc1ccc(-n2c(C)cc(C(=O)COc3cccnc3[N+](=O)[O-])c2C)cc1,30.3% (inactive)
17,Fc1ccc2c(Cl)c(-c3nnc(-c4cccs4)o3)sc2c1,-112% (inactive)
18,CC(C)=C(NC(=O)c1ccccc1)C(=O)NCc1ccccc1,-7% (inactive)
19,COc1ccc(NC(=O)c2ccc(NCC3CCCO3)c([N+](=O)[O-])c2)cc1 (stereo not given),13.3% (inactive)
20,Cc1cc(N2CCCC2)ccc1NC(=O)COc1cccc(C(F)(F)F)c1,60.3% (active)
21,Cc1cc(Cl)c(S(=O)(=O)N2CCCC2)cc1OCC(=O)NC1CCCCC1,32.3% (inactive)
22,Cc1nc2cc(-c3ccccc3)sc2c(=O)n1N,54.8% (active)
23,Cc1cc(C)n2nc(SCC(=O)c3ccccc3)nc2n1,-15.3% (inactive)
24,C=C(C)COc1ccc(-c2nc(N)nc(C)c2-c2ccc(OC)cc2)c(O)c1,20.5% (inactive)

row,Structure (SMILES),inhibition
1,COc1ccccc1CNC(=O)C1CC(c2c(Cl)cccc2Cl)=NO1 (stereo not given),8.6% (inactive)
2,Cn1nccc1C(=O)NC1CCCc2c1cnn2-c1cc(F)cc(F)c1 (stereo not given),30.4% (inactive)
3,COc1ccc(/C=N/n2c(SC)nnc2-c2ccccc2)c(OC)c1OC,-38.9% (inactive)
4,CCOC(=O)c1ccc2c(c1)nc(SCC(=O)c1ccco1)n2CC,8.2% (inactive)
5,COCCSc1nnc(NC(=O)C2CC(=O)N(CCc3ccc(F)cc3)C2)s1 (stereo not given),16.7% (inactive)
6,O=C1C=C(c2cccs2)C[C@H](c2ccccc2)[C@H]1n1nnc([N+](=O)[O-])n1,21.7% (inactive)
7,COc1ccc(NC(=O)c2cccc(OC(=S)N3CCOCC3)c2)cc1,18.5% (inactive)
8,CC(C)CNC(=O)CSc1nc2scc(-c3ccccc3)c2c(=O)[nH]1,37.7% (inactive)
9,Cc1cc(C2=NNC(=NC3CCCCC3)SC2)c(C)n1-c1c(C)n(C)n(-c2ccccc2)c1=O,2% (inactive)
10,CCn1c(SCC(=O)Nc2nc(-c3ccc(C)cc3)cs2)nnc1-c1ccccc1,29% (inactive)
11,COc1cc(/C=C2\C(=N)N3N=C(S(C)(=O)=O)SC3=NC2=O)cc(OC)c1OCCOc1cccc(C)c1,25.9% (inactive)
12,O=C(N/N=C/c1ccc([N+](=O)[O-])o1)C1CCCC1,60.2% (active)
13,CC(C)(C)N=C1NN=C(c2ccc(Cl)cc2)CS1,-99% (inactive)
14,CC(=O)c1ccc(O)c(CC=C(C)C)c1,34.2% (inactive)
15,COc1ccccc1Cn1c(=S)[nH]c2cc(C(=O)NCCN(C)C)ccc2c1=O,20.6% (inactive)
16,N/C(=N\c1nc(CSc2ccc(Cl)cc2)cc(=O)[nH]1)Nc1ccccc1C(F)(F)F,2.8% (inactive)
17,CCCOc1ccc(/C=N/Nc2ccccc2[N+](=O)[O-])c(O)c1,42.2% (inactive)
18,COc1ccc(CC(=O)Nc2ccc3c(c2)CCC3)cc1OC,53.3% (active)
19,CCc1oc2ccccc2c1C(=O)CCN1CCCCC1,3.9% (inactive)
20,COc1ccc(OC)c(N2C(=O)CC(C(C)c3ccccc3)C2=O)c1 (stereo not given),9.7% (inactive)
21,Cc1ccccc1-n1cc(C(=O)c2cc(Cl)ccc2O)cc(C#N)c1=O,1.1% (inactive)
22,CC1=NN(C(=O)Cn2ccc([N+](=O)[O-])n2)C(O)(C(F)(F)F)C1 (stereo not given),12.1% (inactive)
23,COc1ccc(CN(Cc2nc3ccccc3c(=O)[nH]2)C(=O)c2ccco2)cc1,6.4% (inactive)
24,C=CCNC(=O)NC(=O)Cn1c(=O)c2c(ncn2CC)n(Cc2ccccc2)c1=O,17.8% (inactive)

row,Structure (SMILES),inhibition
1,CCOc1ccc(C(=O)CCC(=O)O)cc1,16% (inactive)
2,COc1ccc2c(c1)cc(C(=O)N[C@H](C(=O)N1CCC(C(=O)O)CC1)C(C)C)n2C,-3.6% (inactive)
3,O=C(CN1C(=O)c2ccccc2S1(=O)=O)c1ccccc1,52.5% (active)
4,CCCN1C2CCCC1CC(NC(=O)C1CCCCC1)C2 (stereo not given),-3.5% (inactive)
5,COc1ccc(-n2c(C)cc(C(=O)COc3ccc(C)nc3[N+](=O)[O-])c2C)cc1,-5.4% (inactive)
6,CCN(CC)c1ccc(S(=O)(=O)N2CCOCC2)cc1NC(=O)CN1CCN(Cc2ccccc2)CC1,-7.9% (inactive)
7,O=C(COC(=O)c1cccnc1Cl)c1ccc(Cl)cc1Cl,9.1% (inactive)
8,CNC(=O)CN(c1cc([N+](=O)[O-])ccc1OC)S(C)(=O)=O,12.6% (inactive)
9,CCCCCc1ccc(-c2ccc(/C=C/C(N)=O)cc2)nc1,-57.2% (inactive)
10,C=CCc1cccc2cc(C(=O)O)c(=O)oc12,-2.5% (inactive)
11,CCN(CC)c1ncnc2ccc(Br)cc12,65.5% (active)
12,Cc1cc(/C=c2\sc3nc4ccccc4n3c2=O)c(C)n1-c1ccc(C(=O)O)cc1,-0.4% (inactive)
13,COc1ccc(S(=O)(=O)Nc2ccc3c(c2)OCCO3)cc1OC,4% (inactive)
14,O=C(c1ccc2c(=O)n(-c3ccccc3)c(=O)[nH]c2c1)N1CCN(c2ccc(F)cc2)CC1,14.2% (inactive)
15,O=C(N/N=C/c1cccc2ccccc12)c1cc(C2CC2)[nH]n1,10.5% (inactive)
16,NC(=O)c1cnn(-c2cc(Oc3ccccc3)ncn2)c1N,-54.7% (inactive)
17,CSc1ccc(C(=O)C2CCCN(C(=O)CCc3c(C)nn(C)c3C)C2)cc1 (stereo not given),50.1% (active)
18,CCOC(=O)C1=C(c2ccccc2)O/C(=C(/C#N)C(F)(F)F)S1,51.4% (active)
19,COc1cccc(CNC(=O)CCNC(=O)C2CCN(S(=O)(=O)c3ccc(F)cc3)CC2)c1,9% (inactive)
20,CCN(CC(=O)N(CC(C)C)c1c(N)n(CC(C)C)c(=O)[nH]c1=O)Cc1nc2ccccc2c(=O)[nH]1,13.4% (inactive)
21,COc1ccc(Nc2cc3n(c(=O)n2)CCc2cc(OC)c(OC)cc2-3)cc1,-35.6% (inactive)
22,COc1ccc(C(C)(C)C)cc1S(=O)(=O)n1ccnc1C,9% (inactive)
23,CCCSc1nnc(CSc2nc3ccccc3s2)n1-c1ccccc1,2.7% (inactive)
24,C=CCN=C1NN=C(c2ccc3c(c2)OCCO3)CS1,37.7% (inactive)

row,Structure (SMILES),inhibition
1,CCCc1cc(C(=O)Nc2ccc(C(=O)c3ccc(C)cc3)cc2)n(C)n1,23.6% (inactive)
2,O=C(Nc1cnc2ccccc2c1)c1ccncc1,-72% (inactive)
3,CCn1cc([N+](=O)[O-])c(C(=O)Nc2nc(-c3ccc(C)cc3)c(C)s2)n1,3% (inactive)
4,CC1CCCN(c2ncnc3c2cnn3-c2ccccc2)C1 (stereo not given),-14.2% (inactive)
5,CC1CCN(S(=O)(=O)c2nnc(NC(=O)c3cccc([N+](=O)[O-])c3)s2)CC1,37.1% (inactive)
6,CS(=O)(=O)N(CC(=O)Nc1cccc(Cl)c1)c1ccccc1Cl,-11.8% (inactive)
7,COC(=O)c1ncn(C2OC(COC(C)=O)C(OC(C)=O)C2OC(C)=O)n1 (stereo not given),18.8% (inactive)
8,Cc1nc2ccc(NC(=O)c3ccc(Cl)c(S(=O)(=O)N(C)c4ccccc4)c3)cc2s1,38.6% (inactive)
9,Cc1cc(=O)[nH]c(N/N=C/c2ccc(Cl)c([N+](=O)[O-])c2)n1,-5.5% (inactive)
10,CCN1C=CC(=C2C(=O)c3ccccc3C2=O)C=C1,54.1% (active)
11,Cc1cccc(C(=O)c2cn[nH]c2-c2ccccc2O)c1,-3.8% (inactive)
12,CCC(=O)Nc1cccc2ccccc12,15.5% (inactive)
13,Cc1nc(N/N=C/c2ccccn2)sc1C,56.9% (active)
14,Cc1cccc(NC(=O)CCC(=O)Nc2nnc(C(F)(F)F)s2)c1,8.6% (inactive)
15,Cc1ccccc1N/N=C/c1sc(=O)n(Cc2cccc(C(=O)O)c2)c1Cl,51.6% (active)
16,Cc1nc2sc(-c3ccccc3)cc2c(=O)n1N,-41.2% (inactive)
17,Cc1cc(N2CCN(c3nc(-c4ccc([N+](=O)[O-])cc4)cs3)CC2)c2ccccc2n1,15.6% (inactive)
18,CCCNC(=O)Cn1cnc2sc(C(=O)N3CCN(CCC)CC3)c(C)c2c1=O,24.6% (inactive)
19,CC(C)(C)c1ccc(-n2ncc3c2CCCC3NC(=O)CCN2CCCCC2=O)cc1 (stereo not given),17.1% (inactive)
20,O=C(O)CSc1cc(NS(=O)(=O)c2ccc(Br)cc2)c2ccccc2c1O,57.2% (active)
21,Cc1ccc(NC(=O)C2=NNC(=O)CC2)cc1F,-17.2% (inactive)
22,CCOc1ccc(-c2ccc(SCC(=O)Nc3nnc(CC)s3)nn2)cc1,-117% (inactive)
23,CCOC(=O)C1CCN(C(=O)COC(=O)c2ccc(Br)o2)CC1,20.2% (inactive)
